# Laboratory results reported in PubChem BioAssay.
# Several values for one entry are separate records, joined by “and”; a condition that tells them apart may be missing. Equal values may be shown once. Records with an inconclusive call do not appear. Activity calls are given as the source filed them.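 How the source made its calls, unless noted: active means normalized viability below 100% at a tested concentration; inactive means the rest.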
# Assays:
# [1] = viability loss in pontine glioma line – cell-based, SU-DIPG-XVII, MIPE5.0, CellTiter-Glo, qHTS, dose response (AID 1347060; cut-off not given, nearly all actives have AC50 up to about 26 µM;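 on AC50: cells exposed to compound for 48 hours before viability readout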); settings: CellTiter-Glo ATP luminescence
# [2] = viability loss in pontine glioma line – cell-based, JHH-DIPG-1, MIPE4.0, CellTiter-Glo, qHTS, dose response (AID 1347062; cut-off not given, nearly all actives have AC50 up to about 27 µM;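 on AC50: cells exposed to compound for two days before readout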); settings: JHH-DIPG-1 viability, CellTiter-Glo ATP luminescence
# [3] = viability loss in pontine glioma line – cell-based, SU-DIPG-XIII, MIPE5.0, CellTiter-Glo, qHTS, dose response (AID 1347064; cut-off not given, nearly all actives have AC50 up to about 23 µM;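 on AC50: cells exposed to compound for 48 hours before the viability read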); settings: CellTiter-Glo ATP luminescence
# [4] = viability loss in pontine glioma line – cell-based, SU-DIPG-XXV, MIPE5.0, CellTiter-Glo, qHTS, dose response (AID 1347065; cut-off not given, nearly all actives have AC50 up to about 26 µM;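 further: cells exposed to compound for 48 hours before ATP readout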); settings: CellTiter-Glo ATP luminescence
# [5] = growth inhibition of DIPG cells – cell-based, MIPE4.0 library, CellTiter-Glo luminescence, qHTS (AID 1347066; cut-off not given, nearly all actives have AC50 up to about 30 µM;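 further: cells exposed to compound for 48 hours before readout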); settings: SU-DIPG-VI viability, CellTiter-Glo ATP luminescence
# [6] = JHH-DIPG-1 glioma cell viability, MIPE5.0 library, CellTiter-Glo luminescence, qHTS (AID 1347067; cut-off not given, nearly all actives have AC50 up to about 26 µM;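 further: cells exposed to compound for 48 hours before readout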); settings: JHH-DIPG-1 glioma viability, CellTiter-Glo ATP luminescence
# [7] = growth inhibition of DIPG cells – cell-based, MIPE5.0 library, qHTS (AID 1347068; cut-off not given, nearly all actives have IC50 up to about 30 µM;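 on IC50: cells exposed to compound for 48 hours before viability readout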); settings: SU-DIPG-XXV viability
# [8] = viability loss with induced miR-34 in A549 – imaging, A549 dox-inducible miR-34, nuclei and caspase counts, primary screen (AID 1347080;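 active means compounds whose cell count with miR-34 switched on is under 0.7 times the count with it off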); settings: A549 miR-34 inducible, Hoechst nuclei count, 48 h
# [9] = compounds altering HSF1 focus formation in cells – imaging, Selleck Cancer Library (AID 1347162; in the data active means plate-normalised HSF1 focus index below about 0.46); settings: human cells, HSF1 nuclear foci imaging, at 10 µM; SSMD: measured here: HSF1 foci SSMD mean; cell count: measured here: cell number; plate-normalised HSF1 focus index: stronger effect = lower value
# [10] = MELAS cybrid and Rieske KO viability enhancers – cell-based, MELAS cybrids, Rieske KO mouse fibroblasts, CellTiter-Glo, primary screen (AID 1508586;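 active means mean z-score across replicates of 1.96 or higher in either the MELAS or the Rieske mutant cell line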;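 further: z relative to plate mean and SD of compound and empty wells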); settings: low glucose
# [11] = drug combination growth inhibition, ovarian cancer – cell-based, oncology-focused library, rucaparib conditional, profiling panel (AID 1508598); settings: patient-derived ovarian cancer cells, CellTiter-Glo viability, 144 h, stronger effect = lower value
smiles,measurement,setting,value
CN(C(=O)c1ccc(F)cc1C(F)(F)F)C1CCN(c2nnc(-c3ccnn3C)c3ccccc23)CC1,outcome,[1],inactive
same,outcome,[2],inactive
same,outcome,[3],inactive
same,outcome,[4],inactive
same,outcome,[5],inactive
same,outcome,[6],inactive
same,outcome,[7],inactive
N#Cc1cc(NC(=O)Nc2nnc(-c3ccncc3)s2)ccc1-c1cn[nH]c1,AC50,[1],372 nM (active)
same,outcome,[2],inactive
same,outcome,[3],inactive
same,outcome,[4],inactive
same,outcome,[5],inactive
same,outcome,[7],inactive
COc1cccc2c1C(=O)c1c(O)c3c(c(O)c1C2=O)C[C@@](O)(C(=O)CO)C[C@@H]3O[C@H]1C[C@H](N)[C@H](OC2CCCCO2)[C@H](C)O1 (some centres not stated),AC50,[1],417 nM (active) and 332 nM (active)
same,AC50,[2],16.6 µM (active)
same,AC50,[3],2.95 µM (active) and 833 nM (active)
same,AC50,[4],4.68 µM (active) and 1.66 µM (active)
same,AC50,[6],2.95 µM (active) and 2.35 µM (active)
same,IC50,[7],6.61 µM (active) and 9.34 µM (active)
CC(=O)c1c(C)c2cnc(Nc3ccc(N4CCNCC4)cn3)nc2n(C2CCCC2)c1=O,AC50,[1],23500 nM (active)
same,AC50,[2],29.6 µM (active)
same,AC50,[3],20.9 µM (active)
same,AC50,[4],18.6 µM (active)
same,AC50,[6],20.9 µM (active)
same,outcome,[7],inactive
same,fold change,"[8]; stronger effect = lower value, cell number ratio, induced over uninduced",0.86 (inactive)
same,fold change,[8]; measured here: relative caspase fold change +Dox/-Dox,1.36
same,cell count,"[8]; measured here: total cells with miR-34 induction, stronger effect = lower value",3100
same,cell count,[8]; measured here: total cells without miR-34 induction,3600
same,SSMD,[9],-9.93
same,cell count,[9],5060
same,plate-normalised HSF1 focus index,[9],0.38 (inactive)
same,z-score,"[10]; MELAS cybrid survival, CellTiter-Glo 48 h, stronger effect = higher value",0.0111 (inactive)
same,z-score,"[10]; Rieske KO mouse fibroblast survival, CellTiter-Glo 72 h",-0.48
same,viability,"[11]; at 0.000305 µM, OCI-C5x cells, with rucaparib 10 µM, 100% = cells with rucaparib alone",132% (inactive)
same,viability,"[11]; at 0.000305 µM, OCI-C5x cells, without rucaparib",95.6% (active)
same,viability,"[11]; at 0.000305 µM, OCI-P5x cells, with rucaparib 20 µM, 100% = cells with rucaparib alone",93.8% (active)
same,viability,"[11]; at 0.000305 µM, OCI-P5x cells, without rucaparib",93.8% (active)
same,viability,"[11]; at 0.00122 µM, OCI-C5x cells, with rucaparib 10 µM, 100% = cells with rucaparib alone",119% (inactive)
same,viability,"[11]; at 0.00122 µM, OCI-C5x cells, without rucaparib",104% (inactive)
same,viability,"[11]; at 0.00122 µM, OCI-P5x cells, with rucaparib 20 µM, 100% = cells with rucaparib alone",94.1% (active)
same,viability,"[11]; at 0.00122 µM, OCI-P5x cells, without rucaparib",91.2% (active)
same,viability,"[11]; at 0.00488 µM, OCI-C5x cells, with rucaparib 10 µM, 100% = cells with rucaparib alone",119% (inactive)
same,viability,"[11]; at 0.00488 µM, OCI-C5x cells, without rucaparib",104% (inactive)
same,viability,"[11]; at 0.00488 µM, OCI-P5x cells, with rucaparib 20 µM, 100% = cells with rucaparib alone",95.4% (active)
same,viability,"[11]; at 0.00488 µM, OCI-P5x cells, without rucaparib",100% (inactive)
same,viability,"[11]; at 0.0195 µM, OCI-C5x cells, with rucaparib 10 µM, 100% = cells with rucaparib alone",122% (inactive)
same,viability,"[11]; at 0.0195 µM, OCI-C5x cells, without rucaparib",116% (inactive)
same,viability,"[11]; at 0.0195 µM, OCI-P5x cells, with rucaparib 20 µM, 100% = cells with rucaparib alone",95% (active)
same,viability,"[11]; at 0.0195 µM, OCI-P5x cells, without rucaparib",94.4% (active)
same,viability,"[11]; at 0.0781 µM, OCI-C5x cells, with rucaparib 10 µM, 100% = cells with rucaparib alone",115% (inactive)
same,viability,"[11]; at 0.0781 µM, OCI-C5x cells, without rucaparib",118% (inactive)
same,viability,"[11]; at 0.0781 µM, OCI-P5x cells, with rucaparib 20 µM, 100% = cells with rucaparib alone",96.9% (active)
same,viability,"[11]; at 0.0781 µM, OCI-P5x cells, without rucaparib",103% (inactive)
same,viability,"[11]; at 0.313 µM, OCI-C5x cells, with rucaparib 10 µM, 100% = cells with rucaparib alone",111% (inactive)
same,viability,"[11]; at 0.313 µM, OCI-C5x cells, without rucaparib",126% (inactive)
same,viability,"[11]; at 0.313 µM, OCI-P5x cells, with rucaparib 20 µM, 100% = cells with rucaparib alone",99.2% (active)
same,viability,"[11]; at 0.313 µM, OCI-P5x cells, without rucaparib",98.7% (active)
same,viability,"[11]; at 1.25 µM, OCI-C5x cells, with rucaparib 10 µM, 100% = cells with rucaparib alone",115% (inactive)
same,viability,"[11]; at 1.25 µM, OCI-C5x cells, without rucaparib",133% (inactive)
same,viability,"[11]; at 1.25 µM, OCI-P5x cells, with rucaparib 20 µM, 100% = cells with rucaparib alone",97.6% (active)
same,viability,"[11]; at 1.25 µM, OCI-P5x cells, without rucaparib",99.7% (active)
same,viability,"[11]; at 5 µM, OCI-C5x cells, with rucaparib 10 µM, 100% = cells with rucaparib alone",114% (inactive)
same,viability,"[11]; at 5 µM, OCI-C5x cells, without rucaparib",139% (inactive)
same,viability,"[11]; at 5 µM, OCI-P5x cells, with rucaparib 20 µM, 100% = cells with rucaparib alone",103% (inactive)
same,viability,"[11]; at 5 µM, OCI-P5x cells, without rucaparib",97.9% (active)
Cc1ccc(CN2CCNCC2)cc1NC(=O)CNc1ccc(F)c(F)c1,outcome,[1],inactive
same,outcome,[2],inactive
same,outcome,[3],inactive
same,outcome,[4],inactive
same,outcome,[6],inactive
same,outcome,[7],inactive
